MITF primary: blocks human microphthalmia-associated transcription factor; O75030; AlphaScreen MITF homodimerization, bead proximity signal; inhibition, % at 2.6 µM; actives 0.91% (n = 650,000); AID 1259374; in the data active = inhibition above about 50%;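 note: 0% = vehicle wells with protein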
GPR151 ag: human GPR151 activation; AID 1508602; activation, % at 11.2 µM; actives 1% (n = 650,000); Q8TDV0; PathHunter beta-arrestin GPR151 cells, luminescence; in the data active = activation above about 4.9%;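 note: 0% = median of compound wells and 100% = cells with positive control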
Target sequence (Q8TDV0 whole entry, looked up): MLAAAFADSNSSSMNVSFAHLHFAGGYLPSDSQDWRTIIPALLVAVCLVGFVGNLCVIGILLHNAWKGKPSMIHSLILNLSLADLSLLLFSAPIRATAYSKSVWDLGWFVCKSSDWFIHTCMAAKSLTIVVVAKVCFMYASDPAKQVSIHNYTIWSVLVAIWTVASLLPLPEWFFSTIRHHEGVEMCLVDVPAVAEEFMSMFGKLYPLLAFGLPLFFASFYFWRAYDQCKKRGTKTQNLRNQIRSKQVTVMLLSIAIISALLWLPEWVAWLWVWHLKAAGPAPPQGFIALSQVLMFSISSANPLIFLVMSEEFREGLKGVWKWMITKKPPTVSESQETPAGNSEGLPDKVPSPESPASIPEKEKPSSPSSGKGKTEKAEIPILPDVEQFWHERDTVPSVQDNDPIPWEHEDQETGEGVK
TEAD-YAP inh: TEAD-YAP interaction inhibition; HEK-TIYL cells, TEAD-Gal4/YAP UAS-luciferase luminescence; AID 1259422; inhibition, % at 9.12 µM; actives 1.4% (n = 640,000); in the data active = inhibition above about 32%;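 note: 0% = median of test compound wells and 100% = reference inhibitor wells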
FBW7 act: human FBW7 E3 ligase activation, primary screen; actives 0.13% (n = 650,000); AlphaScreen FBW7–phospho-cyclin E peptide binding, activator screen; Q969H0; normalized activity (activation), % at 26.1 µM; in the data active = normalized activity above about 1.9%;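 note: purified mutant Fbw7 with reduced substrate affinity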
* = called active by the depositor; . = no result shown. Shown are actives, neighbours in structure and some others; about 3.4% of the full set was active somewhere.

SMILES	MITF primary	GPR151 ag	TEAD-YAP inh	FBW7 act
CCC(=O)N1c2c(C)cc(C)cc2-c2c(ssc2=S)C1(C)C	26	1	6	-1
O=C(Nc1ccc(O)cc1)c1ccc([N+](=O)[O-])cc1	11	1	55*	0
C/C=C/COC(=O)c1[nH]c2c(c1C)C(=O)CC(c1ccco1)C2 (stereo unspecified)	10	2	57*	0
O=C(CSc1n[nH]c(/C=C/c2ccc(F)cc2)n1)Nc1cc(C(=O)O)cc([N+](=O)[O-])c1	9	-6	69*	1
CC1=CC(C)(C)N2C(=O)C(=O)c3cc(OS(=O)(=O)c4ccc(C)cc4)cc1c32	32	0	12	-1
COc1cc(Cl)c(C)cc1NC(=O)Cc1ccccc1	18	-1	-7	0
O=C(O)CCCCC(=O)CC[C@H]1[C@H](O)CC(O)[C@@H]1CCC(=O)O (stereo partly specified)	-8	-1	.	.
OCC1CCCN1c1cc(Nc2ccc3c(c2)OCO3)ncn1 (stereo unspecified)	3	-1	37*	0
CCC(C)(C)c1ccc(OCCCC[n+]2ccc(C)cc2)c(C(C)(C)CC)c1	-8	0	45*	0
CCOC(=O)c1c(NC(=O)c2ccc(Cl)s2)sc2c1CCN(C(C)C)C2	9	0	-8	2.2*
CCn1nnc2c(NCc3ccc4[nH]c(C)cc4c3)ncnc21	17	3	65*	0
CCCCN(CC)C(=O)c1c[nH]c2ccc(S(=O)(=O)N(C)c3ccc(Cl)cc3)cc2c1=O	-4	1	-1	0
COCCn1c(C)cc(C(=O)COC(=O)c2cccc(O)c2)c1C	-6	-11	62*	0
COc1ccccc1C1CC(c2ccc(C(C)C)cc2)Nc2nnnn21 (stereo unspecified)	3	-1	-4	0
O=C(CC1C(=O)NCCN1Cc1ccc2ccccc2c1)NC1CCOCC1 (stereo unspecified)	7	0	10	0
O=c1oc2cc(Cl)c(O)cc2s1	19	1	-2	-1
CCOC(=O)c1c(N2C(N)=C(C#N)C(c3ccc([N+](=O)[O-])cc3)C3=C2CC(C)(C)CC3=O)sc2c1CCCCC2 (stereo unspecified)	-2	2	4	0
CCCCC[n+]1c(/C=C2\Sc3ccccc3N2CC)ccc2ccccc21	13	3	83*	0
COC(=O)C(NC(=O)CCc1c(C)nc2cc(-c3ccccc3)nn2c1C)C(C)C (stereo unspecified)	18	0	12	1
O=C(C1CCCCC1)N1CCC2(CC1)OCc1ccccc1O2	3	0	1	0
COc1cc(/C=C2/SC(=S)N(CCCC(=O)O)C2=O)ccc1O	6	-7	61*	0
CC(=O)c1cn(CC(=O)Nc2ccccc2)c2ccccc12	-10	1	28	0
O=C(NC(=S)NC1CCS(=O)(=O)C1)c1ccccc1Br (stereo unspecified)	-7	-1	6	0
COCCCNCCCOc1c(C)cccc1C(C)(C)C	34	0	2	0
CN(C)Cc1ccc2c(sc3nc4n(c(=O)c32)CCCCC4)c1O	8	-1	53*	0
SMILES	MITF primary	GPR151 ag	TEAD-YAP inh	FBW7 act
COc1cc(/C=C2\C(=O)ON=C2c2ccccc2)cc(OC)c1OC	13	0	-7	0
O=C1CCCN1CCCNc1nc(NC2CCN(Cc3ccccc3)CC2)nc2c1ncn2-c1ccsc1	-5	0	36*	0
Cc1cccc(-c2cnc(C)nc2C2CCCN(C(=O)c3snnc3C)C2)c1 (stereo unspecified)	-8	0	-7	0
O=C(c1ccc(N2CCCCC2)c([N+](=O)[O-])c1)N1CCOCC1	2	0	-10	0
COc1cccc(C2c3c(oc4ccccc4c3=O)C(=O)N2Cc2ccccc2)c1 (stereo unspecified)	8	0	2	1
Fc1ccc(-c2nsc3c(N4CCOCC4)ncnc23)cc1	-1	0	68*	0
Cc1ccc(Cc2c(C)nc3c(C(=O)NCc4cccnc4)cnn3c2C)cc1	2	1	49*	0
COc1ccc(-c2cn3nc(C)c(C)nc3n2)cc1OC	2	1	-54	0
CC(C)(C)c1ccc2c(c1)NC(=O)CO2	-14	0	35*	0
COc1cccc(NC(=O)Cn2cc(C(C)=O)c3ccccc32)c1	3	2	48*	0
CCCN1C(=O)c2ccc(C(=O)Nc3ccc(O)cc3C)cc2C1=O	4	-2	6	0
